Assay outcomes deposited in PubChem BioAssay by National Center for Advancing Translational Sciences (NCATS).
KAT2A inh: qHTS Assay for Inhibitors of GCN5L2; 390,000 compounds, 0.21% hits; Potency, µM (top dose mostly 58.9 µM), for the others: at the highest dose activity change, negative = inhibition, actives largely listed as inhibitors; GCN5L2 HAT assay, ThioGlo1 CoA-SH fluorescence; Histone acetyltransferase KAT2A (Homo sapiens), Q92830
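Compounds, pin-transferred from DMSO stocks, meet 20nM GCN5L2 for 15 min before the reaction begins with H3(1-25) peptide (75uM) and acetyl-CoA (70uM). Thiol-reactive ThioGlo1 reports CoA release over 20 min at room temperature.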
VDR inhibitor: Inhibitors of the vitamin D receptor (VDR): qHTS. VDR-SRC2-3 peptide fluorescence polarization, 2 h. 400,000 compounds, 0.93% hits. Potency, µM, for inactives: max response, negative = inhibition, actives largely listed as inhibitors
Target sequence (P11473 whole entry, looked up): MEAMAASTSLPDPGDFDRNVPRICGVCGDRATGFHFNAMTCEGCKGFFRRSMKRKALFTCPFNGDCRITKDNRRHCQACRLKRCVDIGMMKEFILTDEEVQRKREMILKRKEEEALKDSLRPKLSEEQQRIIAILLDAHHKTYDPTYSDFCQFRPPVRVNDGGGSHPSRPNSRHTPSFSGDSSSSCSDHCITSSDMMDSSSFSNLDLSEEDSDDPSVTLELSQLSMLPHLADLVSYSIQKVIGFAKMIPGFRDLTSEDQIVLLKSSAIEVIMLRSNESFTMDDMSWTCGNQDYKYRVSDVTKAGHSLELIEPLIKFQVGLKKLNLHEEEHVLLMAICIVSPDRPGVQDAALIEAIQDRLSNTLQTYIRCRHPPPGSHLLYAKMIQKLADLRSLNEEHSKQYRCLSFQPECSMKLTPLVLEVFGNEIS
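Reagent solutions, kept cold and dark, are dispensed first; compounds are then pinned in at 23 nl, plates briefly spun, and incubated 2 h at ambient temperature. Inhibition of VDR–SRC2-3 peptide binding is read by fluorescence polarization.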
TDP1 inh: qHTS Assay for Inhibitors of Tyrosyl-DNA Phosphodiesterase (TDP1) | Tyrosyl-DNA phosphodiesterase 1 (Homo sapiens), Q9NUW8 | recombinant TDP1, AlphaScreen DNA substrate cleavage | Potency, µM (top dose mostly 130 µM), without a hit: at the top dose activity change, negative = inhibition, actives largely listed as inhibitors | 350,000 compounds, 0.28% hits; also: nearly all actives have a fitted effect of over 40% in size
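Tdp1 1 nM final; 15 min RT w/ cpd; substrate 15 nM, 5 min; beads 10 ug/ml, 10 min; AlphaScreen read. Neg ctrl: no enzyme.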
DT40 TDP1 CPT: qHTS for Inhibitors of human tyrosyl-DNA phosphodiesterase 1 (TDP1): qHTS in cells in presence of CPT. Potency, µM (highest dose often 46.2 µM), inactives show at the top dose activity change, negative = growth inhibition, actives largely listed as inhibitors. 420,000 compounds, 12% hits. chicken DT40 Tdp1-/-;hTDP1 cells + 20 nM CPT, ATP luminescence, 48 h; also: nearly all actives have a fitted effect of over 55% in size
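Chicken DT40 Tdp1-/- cells complemented with human TDP1, 400 cells/well, exposed to compounds plus 20 nM camptothecin for at least 48 h at 37 C; viability read as ATP content by CellTiter-Glo luminescence.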
TDP1 cell noCPT: qHTS for Inhibitors of human tyrosyl-DNA phosphodiesterase 1 (TDP1): qHTS in cells in absence of CPT; DT40 Tdp1-/- hTDP1 cells, no CPT, ATP luminescence, 48 h; Potency, µM (series often up to 46.2 µM), inactives show top-dose activity change, negative = growth inhibition, usual class: inhibitors; 420,000 compounds, 15% hits; also: nearly all actives have a fitted effect of over 55% in size
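DT40 Tdp1-/-;hTDP1 cells, no CPT (DMSO vehicle only), 400 cells/well; compounds pin-transferred; ≥48 hr, 37 °C; CellTiter-Glo 30 min RT dark, luminescence read.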
PLK1 PBD inh: qHTS for Inhibitors of PLK1-PDB (polo-like kinase 1 - polo-box domain): Primary Screen | Serine/threonine-protein kinase PLK1 (Homo sapiens), P53350 | Plk1 PBD binding of FITC phosphopeptide, fluorescence polarization | Potency, µM, for the others: max response, negative = inhibition, most hits filed as inhibitors | 360,000 compounds, 2.8% hits; also: series mostly up to about 57 µM; nearly all actives have a fitted effect of over 65% in size
* marks the source's active call; other numbers are inactive results; ? = inconclusive; · = no result shown; ! = not confirmed by another sample; [ ] = another dose, or the depositor's remark. Most compounds without a hit are left out; they make up all but 18% or so of the library. Calls follow the shape of the dose curve; as a rule, active = well fitted curve in the direction sought with a large enough effect; inconclusive = small, poorly fitted or top-dose-only effect, or another doubt; inactive = no such curve, though single readings can be large; an effect the other way counts as inactive or inconclusive. % is scaled to controls: 0 for no effect and ±100 for the full control effect; potency is read from the fitted curve at half-maximal effect.

SMILES	KAT2A inh	VDR inhibitor	TDP1 inh	DT40 TDP1 CPT	TDP1 cell noCPT	PLK1 PBD inh
NS(=O)(=O)c1ccc(N=Cc2c(O)n(C3CCCCC3)c(=O)n(C3CCCCC3)c2=O)cc1	-18.2%	-3.3%	5.1%	14.6µM*	16.4µM*	4.8%
Nc1c(C(=O)NCC2CCCO2)c2nc3ccccc3nc2n1Cc1ccco1 (stereo not given)	-19.9%	7.7%	5.6%	?	?	-14.0%
Cc1ncc2n1-c1ccc(Cl)cc1C(c1ccccc1F)=NC2O (stereo not given)	4.8%	10.8%	12.8%	·	·	·
CN1C2CCC1CC(OC(c1ccccc1)c1ccc(Cl)cc1)C2 (stereo not given)	·	?	13.2%[56.1 µM]	2.99µM*	4.73µM*	·
O=C(Cl)C(Cl)(Cl)Cl	·	·	12.7%	·	·	·
ClC(Cl)(Cl)C(Cl)(Cl)Cl	·	·	13.2%	·	·	·
C=CC=O	·	·	-2.5%	·	·	·
CC(C)NC(=O)C(C)N1CCN(S(=O)(=O)c2ccc3ccccc3c2)CC1 (stereo not given)	-19.9%	-0.9%	6.2%	18.4µM*	14.6µM*	-19.8%
COc1ccccc1N1CCN(Cc2ccc(Br)s2)CC1	-12.8%	-1.9%	-6.9%	?	-26.7%	-6.3%
N#CN	-10.1%	3.4%	0.0%	11.5%	14.4%	·
O=S(=O)(c1ccc(Cl)cc1)N1CN2CCN(C2)C1	-6.9%	8.8%	-2.2%	23.1µM*	?	-1.2%
NCCc1cccc(O)c1	-12.3%	12.4%	6.1%	-7.9%	-11.8%	·
CN1CCCC2(CCN(C(=O)c3ccncc3)CC2)C1	-7.5%	6.1%	·	-1.5%	4.4%	·
Cc1ccc(NC(=O)Cn2c(=O)oc3ccccc32)cc1C	-5.5%	?	2.8%	2.3%	-1.9%	21.2µM*
COC1C(O)C(C)OC(OC2CCC3(C)C(CCC4C3C(O)CC3(C)C(C5=CC(=O)OC5)CCC43O)C2)C1O (stereo not given)	·	4.1%	·	1.84µM*	2.06µM*	-2.6%
CO[C@H]1[C@@H](O)CC(OC2[C@@H](O)CC(OC3[C@@H](O)C[C@H](OC4CC[C@@]5(C)C(CCC6C5CC(O)[C@]5(C)[C@H](C7=CC(=O)OC7)CCC65O)C4)O[C@@H]3C)O[C@@H]2C)O[C@@H]1C (stereo not given in full)	2.2%	-2.0%	·	·	·	·
CC(=NCc1ccco1)c1c(O)n(Cc2ccccc2)c(=O)[nH]c1=O	-3.0%	-1.2%	3.2%	-18.6%	-4.9%	-10.3%
COc1ccccc1-n1c(-c2ccccc2)nc2ccccc2c1=O	-9.0%	-5.5%	·	16.4µM*	?	-3.1%
CCCCC(=O)Nc1c(C(=O)N2CCN(c3ccccc3F)CC2)oc2ccccc12	-4.3%	7.2%	11.4%	14.6µM*	9.2µM*	·
O=C(NN=Cc1ccc(N(CCCl)CCCl)cc1)c1cccnc1	·	-0.7%	·	7.31µM*	9.2µM*	-0.5%
N#Cc1ccc(CN2CCC3(CC2)CCN(C(=O)Oc2ccccc2)CC3)cc1	-4.9%	2.0%	·	-1.1%	-21.4%	·
CCN(CC)C(=O)N[C@@H]1C=C2c3cccc4[nH]cc(c34)C[C@@H]2N(C)C1	·	·	·	21.1µM*	9.44µM*	·
CC(=O)CC(c1ccc(O)cc1)c1c(O)c2ccccc2oc1=O (stereo not given)	35.4%	-5.3%	3.6%	·	·	·
CNC(=O)O/N=C/C(C)(C)S(C)=O (stereo not given)	·	·	16.1%	7.5%	10.2%	·
COC(=O)C1=C(c2cccc(OCc3ccccc3)c2)C[C@@H]2CC[C@H]1N2C(=O)NCc1ccc(OC)cc1	-11.6%	?	0.5%	11.6µM*	16.4µM*	-13.3%
